PubChem BioAssay AID652010 (The Scripps Research Institute Molecular Screening Center, 2013)
The whole screen tested about 370,000 compounds, of which about 4,100 (1.1%) were called active. This excerpt belongs to a sample that is enriched for actives. Values without a mark were called inactive.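 How the source made its calls: active means inhibition above the mean over all tested compounds plus 3 SD (cut at about 3.6% in these data); inactive means the rest.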

experiment: relief of DAX-1 repression of SF-1 activity – cell-based, luminescence, SF-1 (NR5A1), full-length DAX-1, primary screen (AID 652010); conditions: HEK293T StAR-luciferase reporter, SF-1/DAX-1 repression relief; at 6.8 µM; stronger effect = higher value;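 further: 0% = DAX-1 cells with DMSO and 100% = cells lacking DAX-1 with DMSO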

Row | Structure (SMILES) | inhibition
1 | O=C(O)C1CCCN1S(=O)(=O)c1ccc(Br)cc1 (configuration not stated) | 0.15%
2 | C=CCN1C(=O)[C@@H](CC(=O)N2CCN(C(=O)c3ccco3)CC2)[C@]2(C(=O)OC)CCCCC=C12 | 0.15%
3 | COc1ccc(OCc2cc(C(=O)N3CCCC3)no2)c2ccccc12 | 6.04% (active)
4 | COc1ccc(-c2csc(-c3cccs3)n2)cc1OC | 7.97% (active)
5 | Cc1cnc(C(=O)OCC(=O)NCCCc2ccccc2)cn1 | 1.25%
6 | O=C(CCSc1ccccc1)N1CCN(c2ccccc2F)CC1 | 3.74% (active)
7 | COc1cccc(CSc2nnc(-c3cccnc3)n2Cc2ccccc2)c1 | 1.04%
8 | CCc1nc2ccc(C(=O)Nc3ccc(OC)c(OC)c3)cn2c1N(C)C(=O)c1cccc(OC)c1 | -1.08%
9 | O=c1c2cc([N+](=O)[O-])ccc2nc2n1CCC2 | 0.07%
10 | CCCc1cc(C(=O)Nc2ccc(C(=O)OC)cc2)cs1 | 7.38% (active)
11 | COC(C(=O)Nc1ccc(S(=O)(=O)Nc2ccc(C)c(C)c2)cc1)c1ccccc1 (configuration not stated) | -1.03%
12 | O=C(Nc1ccc(F)cc1)c1cc2c(s1)CCCC2 | 2.02%
13 | COC(=O)C[C@@H]1CC[C@@H]2[C@@H](COc3ccc(NC(=O)Nc4ccc(F)c(F)c4)cc3C(=O)N2C)O1 | -1.81%
14 | O=C(NC(=S)Nc1ccccc1C(=O)O)c1ccc(-c2ccc(Br)cc2)o1 | -0.57%
15 | C[C@H](O)[C@@H]1CN2CCc3ccc(-c4ccc5c(c4)OCO5)cc3[C@@H]2C[C@@H]1N(C)C(=O)C1CCCCC1 | 0.38%
16 | O=C(CCl)NC1CCCCN(Cc2cccc(C(F)(F)F)c2)C1=O (configuration not stated) | -3.93%
17 | O=S1(=O)c2ccc(Br)cc2OC[C@H](Cc2ccccc2)N1Cc1cn(Cc2ccccc2)nn1 | 0.43%
18 | O=C(Nc1ncccc1O)c1ccc(S(=O)(=O)N2CCCC2)cc1 | 10.9% (active)
19 | Cc1nnc(SC(C)C(=O)Nc2ccc(S(=O)(=O)NC3CCCCC3)cc2)s1 (configuration not stated) | 0.57%
20 | COc1ccc(C2C(C(C)=O)=C(O)C(=O)N2c2nccs2)cc1 (configuration not stated) | 0.43%
21 | CCOC(=O)c1oc2c(CN3CCN(CCO)CC3)c(O)c(CC)cc2c(=O)c1-c1nc2ccccc2s1 | 0%

Row | Structure (SMILES) | inhibition
22 | COC(=O)[C@H](C(C)C)N(CCc1cn(Cc2ccccc2)nn1)S(=O)(=O)c1ccc(F)cc1Br | -1.05%
23 | Cc1ccccc1CN1CCCCC(NC(=O)c2cccc(C#N)c2)C1=O (configuration not stated) | -1.4%
24 | CCN(CC)C(=O)CC[C@H]1CC[C@]2(CCCN(Cc3ccc(Cl)cc3)C2)O1 | -0.32%
25 | Nn1c(SCC(=O)Nc2cccc3ccccc23)nnc1-c1cc(-c2ccc(F)cc2)n[nH]1 | -0.54%
26 | O=C(C1CCCN1S(=O)(=O)c1ccccc1)N1CCc2ccccc2C1 (configuration not stated) | -0.56%
27 | CSCCC(NC(=O)c1ccco1)C(=O)NCCc1ccc(F)cc1 (configuration not stated) | 0.47%
28 | COc1ccc(-c2onc(C)c2-c2ccc3c(c2)OCCO3)c(O)c1 | -0.75%
29 | Cc1ccnc(NC(=O)CCCOc2ccccc2)c1 | 0.57%
30 | O=C(CCS(=O)(=O)c1cccc2nsnc12)N1CCN(c2ccccc2F)CC1 | 0.3%
31 | Fc1ccccc1/C=N/Nc1cc(N2CCCCC2)ncn1 | 3.71% (active)
32 | CCOc1ccc(NC(=O)C2CCCN(C(=O)Nc3ccccc3)C2)cc1 (configuration not stated) | -0.8%
33 | Cc1ccsc1C(=O)NCCc1ccco1 | 4.3% (active)
34 | Cc1sc2ncnc(N3CCC(C(=O)Nc4ccc(F)cc4Cl)CC3)c2c1C | 1.94%
35 | Cc1ccccc1NC(=O)C1CCN(c2ncccn2)CC1 | -0.57%
36 | COc1ccc(C2CC=C(C(=O)O)C(c3ccccc3F)N2S(=O)(=O)c2ccc(C)cc2)cc1OC (configuration not stated) | 0.7%
37 | Cc1ccc(-n2c(SCC(=O)Nc3cccc4ccccc34)nnc2-c2ccco2)cc1 | -1.09%
38 | Cc1ccc2cc(/C=N/Nc3ccc(C(=O)O)cc3)c(Cl)nc2c1 | 4.23% (active)
39 | Cc1cccc(C)c1NC(=O)c1ccc(CN2CCc3ccccc3C2)cc1 | -0.37%
40 | O=C(c1cnn(-c2ccc(Cl)cc2)c1)c1ccccc1O | 6.14% (active)
41 | CC[C@]12c3[nH]c4cc(CCC(=O)N(C)C)ccc4c3CCN1C(=O)[C@@H](CC(=O)NCc1ccco1)C[C@@H]2C(=O)N1CCN(C(=O)c2ccco2)CC1 | 0.22%
42 | O=C(NC1CCCCN(Cc2cccc(C(F)(F)F)c2)C1=O)c1ccccc1I (configuration not stated) | -0.84%

Row | Structure (SMILES) | inhibition
43 | Cc1cc(Br)ccc1NC(=S)NC1CCCC1 | 0.19%
44 | Cc1c(C(=O)Nc2ccccn2)oc2ccc(Br)cc12 | 8.27% (active)
45 | N/C(=N\OC(=O)CCC1CCCCC1)c1ccccn1 | 4.25% (active)
46 | COc1ccc(C2CC(=O)C=C(NCC3CCCO3)C2)cc1 (configuration not stated) | -0.07%
47 | CCOc1cc(/C=N/NC(=O)c2ccc(CSc3nncn3C)cc2)ccc1OCC(=O)N1CCOCC1 | 0.55%
48 | CC(C)CC(=O)N/C(N)=N/c1nc2ccccc2s1 | 4.37% (active)
49 | COc1ccccc1-c1nnc(NC(=O)c2ccc3ncsc3c2)o1 | 0.87%
50 | O=c1c2c(nc3cc(-c4cccc(Cl)c4)[nH]n13)CCCC2 | 13.9% (active)
51 | CC(OC(=O)CNC(=O)c1ccco1)C(=O)Nc1ccc(Cl)cn1 (configuration not stated) | -0.16%
52 | CCCOc1ccc(-c2c(C(=O)N/N=C/c3ccco3)nnn2-c2nonc2N)cc1 | -0.59%
53 | Cn1c(SCC(=O)NC2CCCCC2)nnc1-c1cc2ccccc2o1 | -0.14%
54 | COC(=O)C1=C(C)N(Cc2cccc(C(F)(F)F)c2)C(=NCc2ccccc2)NC1c1ccccc1C(F)(F)F (configuration not stated) | -0.23%
55 | CC(c1ccc(N)cc1)c1cn(C)c2ccccc12 (configuration not stated) | -0.01%
56 | COc1cc(C(C)=O)ccc1OC(=O)CN1C(=O)c2ccccc2C1=O | -0.4%
57 | CCCC[C@H](C(=O)N(CC)c1ccccc1)[C@@H](O)c1ccc2ccccc2c1 | -1.35%
58 | O=C1c2ccccc2C(c2nc3ccccc3[nH]2)N1c1ccccc1 (configuration not stated) | -1.53%
59 | Cc1ccc(OCCC(=O)Nc2ccc(S(=O)(=O)Nc3nccs3)cc2)cc1 | -0.38%
60 | O=S1(=O)c2ccc(Br)cc2OC[C@@H](Cc2ccccc2)N1Cc1cn(Cc2ccco2)nn1 | -0.91%
61 | CC(C)N1CCCCC(NC(=O)c2ccc3ccccc3c2)C1=O (configuration not stated) | 0.26%
62 | CCCCCCCCN1C(=O)[C@@H](CC(=O)N2CCN(C(=O)OCC)CC2)C[C@@]2(C(=O)OC)C1=C[C@H](C1CCCC1)O[C@@H]2C | 0.13%
63 | Cc1ccc(C)c(-n2ccnc2SCC(N)=O)c1 | -0.07%

Row | Structure (SMILES) | inhibition
64 | O=C(NC1CCCCN(Cc2ccc(Cl)cc2)C1=O)c1ccc(Br)cc1 (configuration not stated) | -1.64%
65 | Cc1ccccc1NC(=O)Cn1nnc(-c2ccccc2F)n1 | -0.11%
66 | CCn1c(SCC(C)=O)nc2sc3c(c2c1=O)CCCC3 | -0.04%
67 | COc1ccc2cc(CCl)c(Cl)nc2c1 | -0.14%
68 | CC(C)N1CCCCC(NC(=O)C(C)(C)C)C1=O (configuration not stated) | -0.67%
69 | CC1CCN(c2ccc(C(=O)O)cc2NS(=O)(=O)c2ccc(Br)s2)CC1 | -1.22%
70 | CSCCC(NC(=O)c1ccco1)C(=O)Nc1cc(C)ccn1 (configuration not stated) | 11% (active)
71 | COc1cc(C2CC(=O)Oc3cc(OC)c(OC)c(OC)c32)cc(OC)c1OC (configuration not stated) | 0.24%
72 | COC(=O)[C@]12C[C@H](CC(=O)NCc3ccccc3)C(=O)N(CCc3ccc(OC)c(OC)c3)C1=C[C@H](C(C)(C)C)O[C@@H]2C | -0.61%
73 | O=c1oc(-c2ccccc2NS(=O)(=O)c2ccc(Cl)cc2)nc2ccccc12 | 0.22%
74 | Cc1nc(-c2ccc(NC(=O)c3cccs3)cc2)cs1 | 3.66% (active)
75 | COc1ccc(S[C@]2(C(=O)N(C)C)CC(=O)N(c3ccc(OC)cc3)[C@@H]2c2ccc(OC)cc2)cc1 | -0.46%
76 | Nc1ncnc2c1ncn2C1OC(CO)CC1O (configuration not stated) | -1.04%
77 | Cc1cccc(NC(=O)C[C@H]2CC[C@H]3[C@@H](COc4ccc(NC(=O)Nc5ccccc5)cc4C(=O)N3C)O2)c1 | 0%
78 | C=CS(=O)(=O)N(Cc1nnn(Cc2ccccc2)c1Br)[C@H](C(=O)OC)C(C)C | -2.88%
79 | CCCc1cc(=O)[nH]c2nnc(SCC(=O)Nc3nnc(SCC)s3)n12 | 2.35%
80 | CN1[C@H](Cc2ccccc2)COc2cccc(N3CCSCC3)c2S1(=O)=O | -1%
81 | O=C(CCc1ccccc1)Nc1ccc(NC(=O)C2CCCCC2)nc1 | -0.14%
82 | CN(CC(=O)NCCc1ccc(F)cc1)CC(=O)Nc1ccc(F)c(F)c1F | -0.18%
